High-throughput results: PubChem, National Center for Advancing Translational Sciences (NCATS)
HepG2 tox: kills HepG2 cells in TGF-b inhibitor counter-screen; HepG2 CAGA-GFP viability, ATP luminescence, 18 h; Potency, µM (doses to about 46.1 µM), for inactives: at the top dose activity change, negative = cytotoxicity, hits mostly cytotoxic; actives 0.76% (n = 410,000); AID 588856; further: potency means the concentration at half of the fitted maximal effect
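HepG2 CAGA-GFP cells (1000/well, DMEM with 1% FBS) received compound, then TGF-beta at 500 pg/mL final, and were incubated 18 hours at 37 degrees C. Viability was read by CellTiter-Glo luminescence. Media-only wells were set as complete cell-killing and DMSO as no toxicity.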
IL-1B inflam inh: blocks inflammasome-driven IL-1 beta release; THP-1 LPS/ATP IL-1B secretion, AlphaLISA, 16 h; active compounds read low; actives 4.7% (n = 360,000); activity change, % at 57.5 µM; in the data active means activity change below about -50%; inconclusive means mostly about -30% to -49%; further: on the % scale 0 is the no-effect control and ±100 the full control effect
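Secreted IL-1B measured by AlphaLISA bead assay after 16 h compound exposure of THP-1 cells; compounds (final up to 57.5 uM) added 1 h before LPS (250 ng/mL) and ATP (1.25 mM) stimulation; lower signal means less secretion.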
DT40 TDP1 no CPT: qHTS for Inhibitors of human tyrosyl-DNA phosphodiesterase 1 (TDP1): qHTS in cells in absence of CPT. DT40 Tdp1-/- hTDP1 cells, no CPT, ATP luminescence, 48 h. Potency, µM (titrated, usually from 46.2 µM), inactives show at the top dose activity change, negative = growth inhibition, most hits filed as inhibitors. actives 15% (n = 420,000); further: potency means the concentration at half of the fitted maximal effect; on the % scale 0 is the no-effect control and ±100 the full control effect; nearly all actives have a fitted effect of over 55% in size
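Luminescent ATP content (CellTiter-Glo) served as the growth readout. Knockout chicken DT40 cells expressing human TDP1 were exposed to compounds without camptothecin for a minimum 48 hr at 37 °C.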
TDP1 block: blocks human tyrosyl-DNA phosphodiesterase 1; recombinant TDP1, AlphaScreen DNA substrate cleavage; Q9NUW8; actives 0.28% (n = 350,000); Potency, µM (top dose mostly 130 µM), without a hit: at the top dose activity change, negative = inhibition, most hits filed as inhibitors; further: potency means the concentration at half of the fitted maximal effect; on the % scale 0 is the no-effect control and ±100 the full control effect; nearly all actives have a fitted effect of over 40% in size
Target sequence (Q9NUW8 whole entry, looked up): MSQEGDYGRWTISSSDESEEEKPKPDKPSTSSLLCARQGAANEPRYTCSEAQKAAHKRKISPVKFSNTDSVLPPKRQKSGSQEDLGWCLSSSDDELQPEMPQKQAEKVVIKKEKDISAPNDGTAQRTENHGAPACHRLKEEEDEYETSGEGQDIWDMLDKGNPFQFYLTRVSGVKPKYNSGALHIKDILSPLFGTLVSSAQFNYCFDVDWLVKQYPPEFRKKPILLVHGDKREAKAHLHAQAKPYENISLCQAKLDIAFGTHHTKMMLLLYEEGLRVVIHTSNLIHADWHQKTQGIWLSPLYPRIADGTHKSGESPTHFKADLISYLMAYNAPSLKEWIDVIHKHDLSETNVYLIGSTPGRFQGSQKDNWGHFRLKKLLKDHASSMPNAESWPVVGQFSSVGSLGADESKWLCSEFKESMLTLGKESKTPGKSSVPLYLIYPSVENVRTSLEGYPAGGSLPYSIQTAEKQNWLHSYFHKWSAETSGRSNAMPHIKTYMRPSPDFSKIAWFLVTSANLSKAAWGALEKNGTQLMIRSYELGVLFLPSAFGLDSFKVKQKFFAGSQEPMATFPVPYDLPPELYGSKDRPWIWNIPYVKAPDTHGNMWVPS
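Here, a 5' biotin and 3' phosphotyrosine-FITC DNA oligonucleotide reports Tdp1 activity: intact substrate bridges AlphaScreen beads, while cleavage leaves a 3' phosphate and drops signal. All incubations at room temperature.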
TGFb SMAD3 inh: TGF-b pathway inhibition. actives 1.2% (n = 410,000). Potency, µM (series often up to 46.1 µM), for the others: top-dose activity, negative = inhibition, most hits filed as inhibitors. HepG2 CAGA-GFP TGF-b/SMAD3 reporter, GFP fluorescence, 18 h; TGF-beta stimulated, 500 pg/mL final; further: potency means the concentration at half of the fitted maximal effect; on the % scale 0 is the no-effect control and ±100 the full control effect; nearly all actives have a fitted effect of over 65% in size
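Inhibition of TGF-beta-driven CAGA-GFP reporter expression in HEPG2 cells is measured by cellular GFP fluorescence after 18 h stimulation with 500 pg/mL recombinant TGF-beta in 1% FBS medium at 37 degrees C.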
DT40 TDP1 CPT: growth inhibition of DT40 Tdp1-/-;hTDP1 cells with camptothecin (screen for TDP1 inhibitors) | chicken DT40 Tdp1-/-;hTDP1 cells + 20 nM CPT, ATP luminescence, 48 h | actives 12% (n = 420,000) | Potency, µM (top dose mostly 46.2 µM), for the others: at the top dose activity change, negative = growth inhibition, hits mostly inhibitors; further: potency means the concentration at half of the fitted maximal effect; on the % scale 0 is the no-effect control and ±100 the full control effect; nearly all actives have a fitted effect of over 55% in size
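Chicken DT40 Tdp1-/- cells stably complemented with human TDP1 were seeded at 400 cells/well in medium containing 20 nM camptothecin, exposed to pin-transferred compounds, and grown at 37 °C for at least 48 hr. Viability was read as ATP luminescence.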
The depositor's hits bear a star; ? = inconclusive; nt = no result shown; [ ] = another dose, or the depositor's remark. In the library only some 18% were active in any assay of this set; here they are far more common. Unless noted, the call rests on the fitted dose curve; in most records, active means well fitted curve in the direction sought with a large enough effect; inconclusive means small, poorly fitted or top-dose-only effect, or another doubt; inactive means no such curve, though single readings can be large; an effect the other way counts as inactive or inconclusive.

SMILES	HepG2 tox	IL-1B inflam inh	DT40 TDP1 no CPT	TDP1 block	TGFb SMAD3 inh	DT40 TDP1 CPT
CC(NC(=O)C1CCN(C(=O)c2ccc(-n3ccc4ccccc43)s2)CC1)c1ccccc1 (stereo not drawn)	-24%	nt	18µM*	5%	?	?
CCCCn1nc(NC(=O)c2cccs2)c2cc3ccccc3nc21	4%	-94*	18µM*	nt	?	21µM*
Cc1ccc(N2CCn3c2nc2c3c(=O)n(C/C=C/c3ccccc3)c(=O)n2C)cc1C	1%	nt	-17%	3%	-5%	8%
Cc1ccc(Sc2nc(C)c([N+](=O)[O-])c(C)c2C#N)cc1	-22%	nt	?	nt	?	?
CCCC(C(=O)NCCC(C)C)N(Cc1ccccc1)C(=O)c1snc(C(N)=O)c1N (stereo not drawn)	-28%	-22	?	nt	-15%	18µM*
O=C(COc1ccc(Br)cc1)NCCCNC(=O)c1cccnc1	10%	-12	?	3%	0%	?
O=C(Nc1cccc(C(F)(F)F)c1)C1CC(=O)N(Cc2ccco2)C1 (stereo not drawn)	2%	14	-15%	nt	6%	0%
COc1ccc(C2SCC(=O)N2c2c(C)n(C)n(-c3ccccc3)c2=O)cc1OC (stereo not drawn)	-2%	24	-1%	5%	-4%	-13%
COc1ccc(C2/C=C\CN(Cc3ccco3)CC(=O)N2Cc2ccc(F)cc2)cc1 (stereo not drawn)	-12%	-1	?	13%	?	?
Cc1c(NC(=O)C(C)(C)Oc2ccc(Cl)cc2)cccc1-c1nc2ncccc2o1	-2%	nt	23µM*	-3%	?	16µM*
CCC(=O)NC1OC(CO)C(O)C(O)C1O (stereo not drawn)	-83%	-11	?	8%	-16%	17%
COc1ccc(C(=O)NCC(=O)OCc2ccc([N+](=O)[O-])cc2)cc1	-7%	0	2%	5%	1%	-13%
COc1ccc(N(C(=O)c2snc(C(N)=O)c2N)C(C(=O)NC2CCCC2)c2ccco2)c(OC)c1 (stereo not drawn)	-15%	-70*	23µM*	15%	11%	?
COc1ccc(CN(C)C(=O)c2cccc(S(=O)(=O)N3CCN(c4ccccc4)CC3)c2)c(OC)c1OC	-20%	-13	13µM*	nt	?	12µM*
COc1ccc(OC)c(CNC(=O)C2COc3ccccc3C2)c1 (stereo not drawn)	-6%	nt	?	4%	-15%	?
O=C(c1ccc(Cn2c(=O)[nH]c3ccccc3c2=O)cc1)N1CCN(c2ccc(Cl)cc2)CC1	-40%	-25	16µM*	2%	?	23µM*
Cn1c(SCC(=O)N2CC(=O)Nc3ccccc32)nnc1C(F)(F)F	3%	21	-1%	-4%	-4%	20%
COc1ccc(CCNC(=O)C2CC(c3ccccc3F)=NO2)cc1 (stereo not drawn)	1%	2	-18%	1%	?	0%
COc1cc(OC)cc(C(=O)Nc2ccc3nc4n(c(=O)c3c2)CCCCC4)c1	3%	-10	12µM*	2%	-6%	?
CS(=O)(=O)c1ccccc1-c1nc(-c2ccc(C(F)(F)F)cc2)no1	-19%	?	16µM*	1%	?	?
COc1ccccc1NC(=O)CN1C(=O)COc2ccc(S(=O)(=O)N3CCOCC3)cc21	8%	-7	1%	6%	2%	-19%
CC(=O)Nc1cccc(-c2ccnc3c2CC(C)(C(=O)NCc2cccs2)O3)c1 (stereo not drawn)	-7%	26	4.1µM*	nt	-23%	?
COc1ccc(CNC2CCSc3ccccc32)cc1OC (stereo not drawn)	-3%	?	?	nt	7%	?
CCOC(=O)c1ccc(NC(=O)Cn2cc(C(=O)c3ccc(Cl)cc3)c(=O)c3ccc(C)nc32)cc1	-24%	nt	3.3µM*	2%	134%	4.6µM*
CN(C)CCn1c(=O)n(Cc2ccccc2)c(=O)c2c3c(sc21)CCCCC3	-22%	-64*	?	nt	15%	-7%
SMILES	HepG2 tox	IL-1B inflam inh	DT40 TDP1 no CPT	TDP1 block	TGFb SMAD3 inh	DT40 TDP1 CPT
C[C@@H](c1ccccc1)N1C(=O)[C@H]2[C@H]3[C@H](O)[C@H](O)C/C(=N/OCc4ccccc4)[C@@H]3CC[C@@H]2C1=O	nt	nt	nt	2%[21 µM]	nt	nt
Cc1ccc(NC(=O)CSc2nnc(-c3n[nH]c4ccccc34)n2-c2ccccc2)c(C)c1	-1%	-51*	?	0%	?	15µM*
CN(C)C(=O)NC1c2ccccc2-c2ccccc21	-2%	0	14%	nt	3%	-2%
O=C(Nc1ccc(Br)cn1)c1ccc2ccccc2c1	-11%	22	15µM*	nt	-21%	?
CCn1nc(C(C)C)cc1C(=O)N1CCCC(CO)(Cc2ccc(F)cc2F)C1 (stereo not drawn)	-6%	28	?	1%	-22%	23µM*
CCOC(=O)[C@]12CCC=C1N(Cc1ccc3c(c1)OCO3)C(=O)[C@H](CC(=O)N1CCCCC1)C2	nt	-1	?	nt	nt	?
N#CC1=C(N)OC2=C(C(=O)CCC2)C1C1C=CCCC1 (stereo not drawn)	36%	-12	-26%	4%	0%	-16%
OC(COc1ccc(Cl)cc1)CN1CCN(c2ccccn2)CC1 (stereo not drawn)	-2%	-8	?	nt	0%	-16%
CC(=O)c1ccc(N2CCN(S(=O)(=O)c3ccc4c5c3CC(=O)N5CC(C)S4)CC2)cc1 (stereo not drawn)	-24%	1	21µM*	6%	?	21µM*
COc1cccc(Cn2c(=O)n(-c3cc(C)cc(C)c3)c(=O)c3oc4ccccc4c32)c1	-15%	nt	16µM*	5%	?	?
Cc1cccc(Cn2c(CN3CCCC(C)C3)nc3c2c(=O)n(C)c(=O)n3C)c1 (stereo not drawn)	0%	nt	?	-2%	5%	?
Cc1ccc2c(CN(C)Cc3cccc(F)c3)cc(=O)oc2c1C	-35%	6	?	nt	-14%	?
CC(=O)c1ccccc1NC(=O)c1ccc2c(c1)NC(=O)C(C)S2 (stereo not drawn)	-22%	-6	?	nt	5%	21µM*
CC(C)(C)S(=O)N1Cc2cc(C(=O)N3CCc4ccccc4C3)nc(-c3cccc(-c4ccncc4)c3)c2[C@H]1CCO (stereo partly drawn)	-11%	-27	?	nt	?	?
